# High-throughput results as filed in PubChem.
# This is a sample that favours compounds with a hit; in the whole collection about 2.4% have one here.
# D2 PAM-1 – human D2 receptor positive allosteric modulation. DiscoveRx D2 beta-arrestin cells, luminescence, 90 min; 100% = 57 uM dopamine signal. 0.23% of 360,000 active. potentiation, % (concentration not given with the values). AID 624464. P14416; in the data active = potentiation above about 50%; inconclusive = mostly about 30% to 49%
# Target sequence (P14416 whole entry, looked up): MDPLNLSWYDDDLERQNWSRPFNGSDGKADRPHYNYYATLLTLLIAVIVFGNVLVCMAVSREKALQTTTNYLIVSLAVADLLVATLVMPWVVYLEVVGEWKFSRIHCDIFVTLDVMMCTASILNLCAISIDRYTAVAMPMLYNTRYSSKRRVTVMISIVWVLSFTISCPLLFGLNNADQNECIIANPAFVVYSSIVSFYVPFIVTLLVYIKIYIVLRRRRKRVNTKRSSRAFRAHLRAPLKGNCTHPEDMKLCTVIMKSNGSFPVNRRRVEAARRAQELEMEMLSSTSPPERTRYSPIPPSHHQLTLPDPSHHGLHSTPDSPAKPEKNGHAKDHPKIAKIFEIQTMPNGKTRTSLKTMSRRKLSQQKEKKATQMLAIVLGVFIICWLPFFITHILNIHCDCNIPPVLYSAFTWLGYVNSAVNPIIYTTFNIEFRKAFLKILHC
#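 PathHunter beta-arrestin assay in DiscoveRx D2 cells. Compounds were added with an EC20 of dopamine (50 nM final) for 90 min at 37 deg C. Luminescence was read 1 h after detection reagent, with 57 uM dopamine as the EC100 control.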
# D2 ag-1 – agonists of human D2 dopamine receptor (beta-arrestin); P14416; DiscoveRx PathHunter D2 beta-arrestin, luminescence, 90 min; 100% = 57 uM dopamine signal; activation, % (concentration not given with the values); 0.084% of 360,000 active; in the data active = activation above about 40%; inconclusive = between about 15% and that limit
#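 Agonist mode: compounds alone added to overnight-plated D2 PathHunter cells for 90 min at 37 C, with 57 uM final dopamine (EC100) defining full response. Beta-arrestin recruitment detected by chemiluminescent reagent, read after 1 h at ambient temperature.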
# D2 PAM-2 – D2 dopamine receptor (human) potentiation. HEK293 T-REx D2, calcium flux, EC20 dopamine potentiation. potentiation, % at 10 µM. 0.34% of 340,000 active;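 active = potentiation over 3 SD above the plate norm, cut at about 30% in these data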
#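 Calcium flux readout, no-wash dye, 1 read/s. Inducible HEK293 Trex D2 line, overnight 30 C. Compound alone 180 s (agonist flags), then EC20 dopamine, another 180 s to score potentiation.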
# D2 ag-2 – D2 dopamine receptor (human) agonism; P14416; HEK293 T-REx D2 cells, calcium flux agonist mode; activation, % at 2 µM; 0.53% of 340,000 active;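 active = activation over 3 SD above normal in the single-dose calcium agonist read, cut at about 30% in these data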
#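 Tetracycline-induced HEK293 Trex cells with D2 receptor force-coupled to calcium signaling, plated overnight at 30 C and loaded with no-wash calcium dye. Calcium flux read kinetically for 180 s after compound addition; responses flag agonists.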
# D2 antag – antagonists of human D2 dopamine receptor | P14416 | HEK293 TREx D2 cells, calcium flux, dopamine EC80 | inhibition, % at 10 µM | 2% of 340,000 active; in the data active = inhibition above about 30%; inactive = below that, where a call was filed
#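 Cells plated overnight at 30 C with tetracycline; no-wash calcium dye, 30–90 min RT; 10 s baseline; compound pinned; 180 s read; EC80 dopamine added; another 180 s read.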
# D3 ag – confirmation of human D3 dopamine receptor agonists, beta-arrestin | shares compounds with D2 ag-2 | DiscoveRx D3 beta-arrestin cells, luminescence, 90 min | AID 720506 | 4% of 2,300 active | Potency, µM (highest dose often 76.9 µM), usual class: activators; note: nearly all actives have a fitted effect of over 70% in size
# D2 ag-3 – D2 receptor agonism, beta-arrestin counterscreen; shares compounds with D2 ag-2; DiscoveRx PathHunter D2 beta-arrestin, luminescence, 90 min; response scale: percent relative to full dopamine signal; Potency, µM (top dose mostly 76.9 µM), usual class: activators; 5.9% of 2,300 active; AID 720507; note: nearly all actives have a fitted effect of over 70% in size
# Numbers stand for hits; - = inactive; ? = inconclusive; . = no result given. Unless noted, calls come from the whole dose curve; as a rule, active = well fitted activation curve with a large enough effect; inconclusive = small, poorly fitted or top-dose-only effect; inactive = flat fitted curve, though single readings scatter.
SMILES,D2 PAM-1,D2 ag-1,D2 PAM-2,D2 ag-2,D2 antag,D3 ag,D2 ag-3
COc1ccc(C(=N/O)/C(=N/O)c2ccc(OC)cc2)cc1,-,-,-,-,39.6,-,-
CCOC(=O)C1=C(c2ccccc2)NC(SCC(=O)Nc2cccc(C)c2)=C(C#N)C1c1ccco1 (centres undefined),-,-,-,-,-,.,.
COc1cc(C2N(Cc3ccccc3)CCN2Cc2ccccc2)ccc1OC(C)=O,-,-,-,-,-,-,-
COc1cc(CNCCN2CCOCC2)ccc1OCC(=O)NC(C)(C)C,-,-,-,34,-,-,-
CN(C)S(=O)(=O)c1cccc(NC(=O)CSc2ncnc3ccccc23)c1,-,-,.,.,.,?,?
Cn1c(=O)c(Oc2ccc(F)cc2)c(O)c2ccccc21,-,-,-,50.3,-,-,-
O=C(Nc1sc2c(c1C(=O)NCc1ccco1)CCCC2)c1cc(=O)c2ccccc2o1,.,.,-,.,.,.,.
CC(=O)Nc1ccc(OCC(O)CN2CCN(c3cccc(Cl)c3)CC2)cc1 (centres undefined),-,?,-,76,83,?,?
O=C(CCN1CCN(S(=O)(=O)c2ccc(Cl)cc2)CC1)Nc1ccc(F)cc1,-,-,-,.,.,.,.
CN(CCOc1ccccc1Cl)Cc1ccccc1,-,-,-,-,85,?,-
Nc1ncnc2c1ncn2C1OCC(O)C1O (centres undefined),-,-,.,.,.,.,.
CCC(=O)N1CCc2cc(S(=O)(=O)CCC(=O)Nc3ccc(C(C)=O)cc3)ccc21,-,-,-,-,-,.,.
CCOc1ccc(CCNC(=O)c2cc(C)nc3c2c(C)nn3-c2cccc(F)c2)cc1,.,.,-,-,.,.,.
O=C(NCC(c1ccco1)N1CCN(c2ccccc2)CC1)C(=O)NC1CC1 (centres undefined),?,-,-,-,-,?,?
O=C(COc1ccc(S(=O)(=O)NC2CCCCC2)cc1Cl)NCC1CCCO1 (centres undefined),-,-,-,-,-,.,.
CC(CCc1ccc(O)cc1)NC1C2CC3CC(C2)CC1C3 (centres undefined),-,-,-,37.5,71.4,-,-
O=C(CN1CCN(C(=O)c2ccco2)CC1)Nc1cccc(S(=O)(=O)N2CCCC2)c1,-,-,-,-,-,-,-
CC(Oc1cc2oc(=O)cc(-c3ccccc3)c2cc1Cl)C(=O)NCC1CCC(C(=O)O)CC1 (centres undefined),-,-,-,43,43,-,-
CCc1ccccc1NC(=O)NC(CC)Cn1nnc2ccccc2c1=O (centres undefined),.,.,-,-,.,.,.
C=CC[C@H]1Cc2c(cccc2[N+](=O)[O-])[C@H](CC=C)N1,-,?,.,36,59,?,?
CC(=O)CC(C)(C)NC(C)=S,-,-,-,34,-,-,-
Cc1ccc(Cl)c(OCC(=O)Nc2ccc3c(c2)OCCO3)c1,-,-,-,-,-,.,.
COc1ccc2c(c1)[nH]c1c(=O)n(Cc3ccco3)cnc12,-,-,-,32,-,-,-
C=C(C)c1cccc(C(C)(C)NC(=O)N2CCCC2)c1,-,-,-,-,-,.,.
Cc1ccc(S(=O)(=O)NCC(c2ccc3c(c2)OCO3)N2CCN(c3ccccc3)CC2)cc1 (centres undefined),-,?,-,64,67,-,?
SMILES,D2 PAM-1,D2 ag-1,D2 PAM-2,D2 ag-2,D2 antag,D3 ag,D2 ag-3
CCOC(=O)N1CCN(Cc2ccc3c(c2)OCO3)CC1,?,52.8,-,85.6,80.9,-,5.01µM
COc1ccc(Nc2nc(N)nc(CN3CCN(c4ccccn4)CC3)n2)cc1,-,?,-,76,73,-,?
COc1ccc(-c2[nH]ncc2CN2CCCN(C(=O)c3ccco3)CC2)cc1F,-,-,-,.,.,-,-
O=C(NCc1cccnc1)Nc1cccc(C(F)(F)F)c1,-,-,-,-,-,.,.
CN(CC(=O)N1CCN(Cc2ccccc2)CC1)C(=O)Cc1cccc2ccccc12,-,-,-,36.9,-,-,-
COc1ccccc1CN1CCN(C(=O)c2ccco2)CC1,52.8,66.9,-,80.4,85.4,?,10µM
CCOC(=O)C1CCN(Cc2ccc(OCc3ccccc3)cc2)CC1,-,-,-,68,59,-,?
NC(=O)c1nsc(C(=O)N(c2ccccc2)C(C(=O)NCc2ccc(F)cc2)c2ccco2)c1N (centres undefined),-,-,.,.,.,.,.
CCOc1ccc(C(=O)NCC(c2ccc(Cl)cc2)N2CCCCC2)cc1 (centres undefined),.,.,-,-,.,.,.
COc1cccc(C(=O)O/N=C(\N)c2ccc(C)cc2)c1,?,-,-,-,-,.,.
COCCN(Cc1ccco1)C(=O)C1CCCN(c2ncnc3c2nc2n3CCCCC2)C1 (centres undefined),-,-,-,-,-,-,-
Cc1cccc(C(=O)NC(=S)NNC(=O)Cc2ccccc2)c1,-,-,-,36.7,-,-,-
Cc1c(Cl)cccc1NC(=O)CSc1ncccc1C(=O)Oc1ccccc1Cl,.,.,-,-,.,.,.
CCN1C(=O)/C(=C/C=C2\N(CC)c3cc(S(=O)(=O)N(C)C)ccc3N2c2ccccc2)SC1=S,-,-,-,-,-,-,-
Cc1c(C(=O)N2CCN(Cc3ccc4c(c3)OCO4)CC2)sc2ncnc(N3CCN(c4ccccc4F)CC3)c12,-,?,.,.,.,-,?
CCOc1cc(-c2c(C)c(CC)nc(N)c2C#N)ccc1O,-,?,-,-,-,-,?
COC(=O)C1CCN(Cc2cn(-c3ccccc3)nc2-c2ccc3c(c2)OCO3)CC1,-,-,-,41,82,-,-
N=C(N)N1CCN(Cc2ccccc2)CC1,.,.,-,42,-,-,-
CCOc1ccc(-c2nc(SCC(=O)NCCOC)c(-c3ccc(OC)c(OC)c3)[nH]2)cc1,.,.,-,-,.,.,.
CCOCCCNC(=O)c1ccc(CN2CCc3ccccc3C2)cc1,-,-,.,.,.,.,.
OCCC1CN(C2CCN(c3ccccc3F)CC2)CCN1Cc1ccccc1 (centres undefined),-,-,-,-,-,-,-
O=C(O)Cc1sc(N/N=C\c2ccncc2)nc1-c1ccccc1,-,?,-,-,-,?,-
O=C(CCN1CCN(c2ccccc2)CC1)Nc1ccccc1F,-,?,-,71,71,?,-
COc1ccc(OC)c(CN2CCN(C(=O)c3ccco3)CC2)c1,-,?,-,83,83,-,-
CCc1ccc(-c2cc(C)no2)cc1S(=O)(=O)N1CCN(c2ccc(OC)cc2)CC1,-,-,-,-,-,.,.
Cc1ccc(S(=O)(=O)CCC(=O)Nc2cccc(S(=O)(=O)N3CCCCCC3)c2)cc1,-,-,-,-,-,-,-
COc1ccc([N+](=O)[O-])c(OC)c1C(=O)Nc1ccc(F)cc1F,-,-,-,-,-,-,-
CCCC(=O)N1CCN(Cc2ccc3c(c2)OCO3)CC1,-,-,-,61,-,-,-
CCOC(=O)C(NCCCCl)c1ccccc1 (centres undefined),-,-,-,35,-,-,-
CCCNC(=O)C(Cc1cccc(Cl)c1)NC(=O)c1ccc(C#N)cc1 (centres undefined),-,-,-,-,-,.,.
